Screening results as filed in PubChem BioAssay.
GRK2 aptamer HTS: blocks RNA aptamer binding to human GRK2; inhibition of aptamer binding, % at 10 µM; bead flow cytometry, FAM-aptamer displacement from GRK2; actives 0.59% (n = 330,000); AID 488847; P25098;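 active = inhibition of aptamer binding above 40%, roughly 3 SD of noise, on plates passing a quality check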;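 note: median bead fluorescence of bound FAM aptamer so fluorescent compounds give negative values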
Granule exo inh: blocks lytic granule exocytosis. TALL-104 LAMP-1 surface exposure, flow cytometry; cells stimulated with thapsigargin and PMA. inhibition, % at 10 µM. actives 0.66% (n = 360,000). AID 651702;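 active = inhibition above about 55%, limit read from the data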
PP1 inh: blocks human PP1-alpha phosphatase, a PP5 counter-screen. purified PP1alpha, OMFP fluorescence. inhibition, % at 6.7 µM. actives 0.9% (n = 320,000). AID 2235;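 active = inhibition above the mean inhibition of all tested compounds plus 3 SD, computed separately for each screening campaign, cut at about 15% in these data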
NadD block: blocks S. aureus nicotinate mononucleotide adenylyltransferase; AID 602399; inhibition, % at 20 µM; purified NadD enzyme, colorimetric absorbance read-out; actives 0.78% (n = 360,000); in the data active = inhibition above about 26%
B2AR ag: agonists of human beta-2 adrenergic receptor inducing internalization | P07550 | Am2.2-beta2AR cells, FAP receptor internalization, flow cytometry | response, % (no concentration beside the values) | actives 0.43% (n = 340,000) | AID 504454;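 active = response above a set limit, near 3 SD of response in nonfluorescent compounds, cut at about 42% in these data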
Target sequence (P07550 whole entry, looked up): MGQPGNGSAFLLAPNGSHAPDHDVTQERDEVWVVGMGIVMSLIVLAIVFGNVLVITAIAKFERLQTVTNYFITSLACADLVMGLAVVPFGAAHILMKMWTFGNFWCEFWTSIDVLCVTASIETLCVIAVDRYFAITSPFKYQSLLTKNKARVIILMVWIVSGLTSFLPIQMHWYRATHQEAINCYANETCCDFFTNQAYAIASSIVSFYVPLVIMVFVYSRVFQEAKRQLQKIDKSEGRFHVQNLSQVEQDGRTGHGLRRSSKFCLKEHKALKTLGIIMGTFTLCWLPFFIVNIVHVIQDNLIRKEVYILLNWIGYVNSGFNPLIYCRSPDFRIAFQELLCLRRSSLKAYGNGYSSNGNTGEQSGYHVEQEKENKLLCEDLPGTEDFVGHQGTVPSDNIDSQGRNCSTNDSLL
GRK2 inh confirm: confirmation of human GRK2 inhibitors displacing RNA aptamer; shares compounds with GRK2 aptamer HTS; bead-bound GRK2, FAM-aptamer displacement, flow cytometry; aptamer displacement, % at 10 µM; actives 4% (n = 2,000); AID 504451;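 active = aptamer displacement above 40%, near three times the noise of non-fluorescent compounds, on plates passing quality checks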;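 note: negative values mostly reflect intrinsic compound fluorescence rather than true enhancement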
Aptamer quench SP: aptamer fluorescence quenching in GRK2 counter-screen | shares compounds with GRK2 aptamer HTS | Carboxyfluorescein RNA aptamer on beads, flow cytometry quenching; hits give low values | fluorescence response (% of DMSO), % at 10 µM | 2,000 tested, under 10 active | AID 504580;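 active = compounds that quench the bead-bound fluorescent RNA probe, cutting fluorescence to under half of the solvent control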;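 note: counterscreen run without GRK2 so only probe quenching by compound is measured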
GRK2 CP2: human GRK2 inhibition confirmation, cherry pick 2; shares compounds with GRK2 aptamer HTS; bead-bound GRK2, FAM-aptamer displacement, flow cytometry; inhibition of aptamer binding, % at 10 µM; 360 tested, under 10 active;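 active = inhibition of aptamer binding above 40%, about triple the noise seen with nonglowing compounds, on plates passing quality control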;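 note: negative values mostly come from compounds that fluoresce themselves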
FAM quench CP2: counter-screen for GRK2 binding hits: quenchers of fluorescent RNA aptamer. shares compounds with GRK2 aptamer HTS. carboxyfluorescein RNA aptamer beads, flow cytometry quenching; hits give low values. fluorescence response vs DMSO, % at 10 µM. 360 tested, under 10 active. AID 588494;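 active = response vs DMSO under 50%, meaning signal dropped by over half, treated as fluorescence quencher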;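 note: labelled aptamer on streptavidin beads without GRK2 as a quench counter-screen; 100% = bead fluorescence of DMSO wells and lower means quenching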
Starred values were filed as active, the others as inactive; . = no result given. A selection: hits, their analogues and other compounds. The true share with any hit is near 2.9%.

SMILES	GRK2 aptamer HTS	Granule exo inh	PP1 inh	NadD block	B2AR ag	GRK2 inh confirm	Aptamer quench SP	others
Cc1noc(C)c1S(=O)(=O)N(C)CC(=O)Nc1ccc(F)cc1	1	-1	-3	1	-1	.	.
CN1CCN(c2ccc(Cl)cc2NC(=O)c2ccc(S(=O)(=O)N(C)C)cc2)CC1	6	-3	-2	-7	4	.	.
COc1ccc2c(c1)C(C)=CC(C)(C)N2C(=O)CSc1nnc(-c2ccc(C)cc2)o1	2	-2	3	-6	6	.	.
CNC(=O)C[C@H]1C(=O)N(c2ccccc2)C[C@@H]1C	.	-8	.	-5	.	.	.
O=C(NC(NC1CCS(=O)(=O)C1)C(Cl)(Cl)Cl)c1cccc(Cl)c1 (centres undefined)	51*	1	-2	-8	4	-1	95
Cc1cc2cc(CNC(=O)c3ccco3)ccc2n1C	2	-7	9	10	-4	.	.
CC1Cc2ccccc2N1C(=O)COC(=O)c1ccc(Br)o1 (centres undefined)	0	4	-2	-7	4	.	.
Cc1cc(C)c(C)c(C(=O)C(=O)c2ccccc2)c1	.	-9	.	1	-6	.	.
CCOc1ccc(OCC)c(NC(=O)CN(c2ccc(C)cc2)S(=O)(=O)c2c(C)noc2C)c1	5	-4	-2	10	4	.	.
COC(C(=O)N/N=C(\C)c1ccc(C(C)(C)C)cc1)c1ccccc1 (centres undefined)	2	2	.	-4	6	.	.
Cc1cc2nc(CCN(C(=S)NCC(C)C)C3CCCC3)[nH]c2cc1C	0	1	2	2	11	.	.
CCN(CC(=O)Nc1cc(Cl)cc(Cl)c1)CC(=O)NC1CCS(=O)(=O)C1 (centres undefined)	0	-2	.	-4	0	.	.
CC(C(=O)OCC(=O)N1CCN(c2ccccc2)CC1)N1C(=O)c2ccccc2C1=O (centres undefined)	3	-1	1	0	0	-1	100
CN(CCO)c1ccc(C=NNc2ccc([N+](=O)[O-])cc2S(=O)(=O)Nc2ccccc2C(=O)O)cc1	35	13	.	17	.	11	101
COc1ccc(C)cc1NC(=O)c1ccc2c(c1)C(=O)N(Cc1ccncc1)C2=O	79*	5	2	6	-2	2	95
COc1cccc(CN2C(=O)CCC2(C)C(=O)NCCc2ccc(OC)c(OC)c2)c1 (centres undefined)	0	4	-1	-2	-15	.	.
COc1cc2c(cc1NC(=O)c1cc(-c3cccnc3)nc3ccc(C)cc13)oc1ccccc12	0	-4	-3	22	0	.	.
Cn1c(=O)n(C)c2cc(N3CCOCC3)c(NC(=O)c3cccc(Cl)c3)cc21	0	-7	-5	-1	-16	.	.
O=C(N=Nc1c(O)[nH]c2ccccc12)c1cccc(S(=O)(=O)Nc2ccccc2Cl)c1	0	4	5	22	-9	.	.
CC(C)(C)OC(=O)NCCCCCO	0	1	1	3	0	.	.
O=S(=O)(O)c1cc(Cl)cc(N=Nc2ccc(O)cc2O)c1O	.	-3	.	9	6	.	.
N#Cc1ccccc1OCC(=O)Nc1nc(-c2ccccn2)cs1	.	-6	.	7	.	.	.
Cc1ccc(NC(=O)Cn2nc(-c3ccccc3)nc2-c2ccccc2)c(C)c1	5	-8	-3	0	-1	.	.
Cc1cc(C)cc(NC(=S)/C(=C(\[O-])c2ccc(Cl)cc2Cl)[n+]2ccc(C(C)(C)C)cc2)c1	41*	5	2	21	2	-4	101
COc1cccc(C(=O)NCCN2CCC(n3c(=O)[nH]c4ccccc43)CC2)c1	.	5	.	2	.	.	.
SMILES	GRK2 aptamer HTS	Granule exo inh	PP1 inh	NadD block	B2AR ag	GRK2 inh confirm	Aptamer quench SP	others
COc1cc(C(=S)N2CCCC2)ccc1OCc1ccccc1	0	2	2	-4	-5	.	.
Cc1nnc(SCCCN2C(=O)c3ccccc3C2=O)o1	15	0	-4	-3	-3	-5	102
CC(C)(C)c1ccc(NC(=O)c2cc(C3CCCN(C(=O)CCc4ccccc4)C3)on2)cc1 (centres undefined)	.	2	.	0	.	.	.
C=CCOc1ccc(CNc2ccc(NC(=O)CC(C)C)cc2)cc1OC	2	-5	0	1	9	.	.
CCN(CC)CCCN(C(=O)c1ccco1)c1nc(-c2ccc(C)cc2)cs1	59*	1	-4	-12	4	-13	104
Nc1nc2c(ccc3ccccc32)s1	0	-14	6	-3	-2	.	.	GRK2 CP2=-20;FAM quench CP2=101
O=C(O)CC(CC(=O)Nc1nncs1)c1ccccc1 (centres undefined)	49*	0	2	-5	-2	0	100
O=C(CCCCCN1C(=O)[C@@H]2Cc3ccccc3CN2C1=O)Nc1ccccc1F	3	1	1	2	-17	-1	96
CC(C)(C)c1ccc(C(=O)N2CCC(C(=O)NCCC3=CCCCC3)CC2)cc1	74*	1	0	1	-6	-1	120
Cc1ccccc1Nc1c(-c2cccnc2)nc2ccccn12	0	0	-9	-3	8	.	.
O=C(Cn1nnc(-c2ccccc2)n1)NCC(=O)Nc1ccc(F)c(F)c1F	0	3	.	4	-3	0	97
N#Cc1ccc(COC(=O)CCc2c[nH]c3ccccc23)cc1	0	44	-2	-12	10	.	.
COc1ccc(N(C)C(=O)CCS(=O)(=O)c2cccc3nonc23)c(OC)c1	0	-1	-3	-3	4	.	.	GRK2 CP2=-21;FAM quench CP2=101
Cc1ccc(S(=O)(=O)C2(C(=O)Nc3ccc4c(c3)OCO4)CC2)cc1	0	8	-1	-3	3	.	.	GRK2 CP2=14;FAM quench CP2=98
O=C(CSc1nc2[nH]c(=O)cc(O)c2s1)Nc1nncs1	.	-2	.	5	22	.	.
CCSC1=N/C(=C\c2ccc(C(=O)O)cc2)C(=O)S1	2	0	3	1	3	.	.
CC(=O)c1ccc(OCCCC(=O)NC2=NCCS2)cc1	39	-4	0	-2	3	5	94
